Compound activity: PubChem BioAssay, National Center for Advancing Translational Sciences (NCATS)
Only some compounds are listed: those with a hit (about 2.7% of all), similar ones and a draw of the others.
gsp antag – gsp mutant antagonism | gsp-mutant cells, cAMP HTRF, 30 min | actives 0.4% (n = 340,000) | Potency, µM (titrated, usually from 76.9 µM), inactives show at the highest dose activity change, negative = inhibition, actives largely listed as inhibitors; calls by dose curve; cell line not stated here;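 also: intracellular cAMP measured with PDE inhibitor Ro 20-1724 present during compound exposure; potency is read from the fitted curve at half-maximal effect; % is scaled to controls: 0 for no effect and ±100 for the full control effect; nearly all actives have a fitted effect of over 65% in size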
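HTRF cAMP measurement after 30 min RT detection following 30 min, 37C compound treatment alongside […] (added as 300 uM solution) in G418-selected cells seeded at 2000/well and grown 16–24 h.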
ClpP mod – qHTS Assay for Activators of ClpP; ATP-dependent Clp protease proteolytic subunit (Bacillus subtilis (strain 168)), P80244; purified B. subtilis ClpP, FRET peptide cleavage, 20 min; Potency, µM (highest dose often 57.5 µM), for the others: at the highest dose activity change, negative = active; actives 1.9% (n = 340,000); AID 651965, 2013; active = well fitted falling curve with a large enough effect; inconclusive = small, poorly fitted or top-dose-only effect; inactive = no such curve, though single readings can be large or run the other way; also: potency is read from the fitted curve at half-maximal effect; the source files actives as falling curves though it sought activators and does not explain the sign; nearly all actives have a fitted effect of over 65% in size
Target sequence (P80244 whole entry, looked up): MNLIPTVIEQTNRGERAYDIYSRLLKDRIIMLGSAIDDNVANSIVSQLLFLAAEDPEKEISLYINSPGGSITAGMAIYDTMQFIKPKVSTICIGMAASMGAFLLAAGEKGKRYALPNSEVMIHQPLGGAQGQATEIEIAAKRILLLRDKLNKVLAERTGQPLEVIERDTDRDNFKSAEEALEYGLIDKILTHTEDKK
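ClpP 10 microg/mL final, pH 8 Tris/KCl buffer with BSA, glycerol, Tween-20; compound pinned in; FRET-FV substrate; RT 20 min; Ex320/Em430; ΔFRET vs ADEP 5.8 microM, DMSO, no enzyme.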
RXFP1 agonist – RXFP1 (human) receptor agonism | AID 2676 | Q9HBX9 | HEK293T-RXFP1 cAMP TR-FRET, 30 min; response scale: percent of porcine relaxin response, buffer zero | actives 0.3% (n = 370,000) | Potency, µM (titrated, usually from 57.5 µM), inactives show at the highest dose activation, most hits filed as activators; active = well fitted activation curve with a large enough effect; inconclusive = small, poorly fitted or top-dose-only effect; also: potency is read from the fitted curve at half-maximal effect; % is scaled to controls: 0 for no effect and ±100 for the full control effect; nearly all actives have a fitted effect of over 60% in size
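HEK293T cells stably expressing RXFP1 were pretreated with the PDE4 inhibitor Ro 20174, exposed to compounds for 30 min at 37C, lysed, and cAMP was read by TR-FRET. Data normalized to buffer (basal) and 29 nM porcine relaxin (100%).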
gsp agonist – gsp mutant agonism | gsp mutant cells, cAMP HTRF, 30 min | actives 0.13% (n = 340,000) | Potency, µM (top dose mostly 76.9 µM), for inactives: at the highest dose activation (cAMP increase), hits mostly activators; active = well fitted activation curve with a large enough effect; inconclusive = small, poorly fitted or top-dose-only effect, or another doubt; inactive = no such curve, though single readings can be large or run the other way; cell line not stated here;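 also: phosphodiesterase inhibitor Ro 20-1724 added with compounds to block cAMP breakdown; potency is read from the fitted curve at half-maximal effect; nearly all actives have a fitted effect of over 60% in size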
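Cells stably selected in G418 were plated at 2000/well, grown 16-24 hr, then given compounds in DMSO with the PDE inhibitor […] (300 uM solution added) for 30 min at 37C; cAMP was read by HTRF.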
pAkt inh – inhibitors of Akt phosphorylation; activity change, % for hits at 50 µM; AID 651550; Neuro2A IGF-stimulated pAkt S473 HTRF, 20 min; active compounds read low; actives 0.32% (n = 360,000); in the data active = activity change below about -80%; inconclusive = mostly about -51% to -80%; also: % is scaled to controls: 0 for no effect and ±100 for the full control effect
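Neuro2A cells in DMEM with 0.5% FBS, overnight at 37 deg C, given compound at single 50 µM final, then IGF (6 nM final) for 20 min at 37 deg C. Lysed; phospho-Akt Ser473 by HTRF after 24 h, 665/615 ratio.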
RXFP1 antag – blocks the human relaxin receptor RXFP1; HEK293-RXFP1, relaxin-stimulated cAMP HTRF, 30 min; active compounds read low; activity change, negative = inhibition, % at 57.5 µM; AID 1259400; actives 0.59% (n = 350,000); Q9HBX9;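 active = activity change of -60% or lower, but not beyond a set lower limit; inconclusive = change between -60% and -40%, or beyond the set limit; inactive = change above -40%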; also: % is scaled to controls: 0 for no effect and ±100 for the full control effect
* = called active by the depositor; i = inactive; u = inconclusive; x = no result shown; [ ] = another dose, or the depositor's remark.

SMILES	gsp antag	ClpP mod	RXFP1 agonist	gsp agonist	pAkt inh	RXFP1 antag
Cc1cccc(NC(=O)N[C@@H](C)C(=O)O)c1	5%	16µM*	0%	1%	i	-2
Cc1ccc(C)n1-c1ccc(C(=O)N2CCOCC2)cc1	0%	0%	0%	22%	-106%*	-19
C[C@H](NC(=O)OC(C)(C)C)C(=O)c1ccco1	x	-2%	x	x	x	x
CC1(C(=O)Nc2ccc3c(c2)OCO3)CCN1Cc1cccc2c1OCO2 (configuration not stated)	x	0%	x	x	i	x
O=C(O)CCSSCCC(=O)O	-3%	0%	0%	x	i	x
CC(C)Cc1nc2oc3c(=O)[nH]cnc3c2c2c1CCC2	1%	11µM*	2%	-5%	i	-3
COc1ccc(C2Nc3ccccc3C(=O)N2Cc2ccccc2)cc1CSc1ccccn1 (configuration not stated)	-12%	14µM*	10%	18%	i	x
Cc1cc(=O)[nH]c(-c2ccccc2)n1	7%	-1%	-3%	3%	i	6
CN(C)S(=O)(=O)c1cccc(NC(=O)COC(=O)[C@H](Cc2ccccc2)NC(=O)c2ccco2)c1	-28%	28µM*	x	33%[15.4 µM]	i	-19
O=C(NCc1ccccc1)N(Cc1cc2cc3c(cc2[nH]c1=O)OCO3)CC1CCCO1 (configuration not stated)	-11%	28µM*	3%	2%	i	-21
O=c1cc(-c2ccccc2)c2ccc(O)c(CN3CCCCC3)c2o1	10%	-21%	3%	-20%	i	-9
OC1CCCN(Cc2c3ccccc3cc3ccccc23)C1 (configuration not stated)	u	20µM*	-2%	11%	i	-1
Cc1ccc(N(CC(=O)Nc2c(C)n(C)n(-c3ccccc3)c2=O)S(C)(=O)=O)cc1C	-4%	0%	-2%	20%	-109%*	-1
CCS(=O)(=O)N1CC(=O)N(c2ccc(Cl)cc2)C(C)(C(=O)NC2CCCCC2)C1 (configuration not stated)	x	-1%	-1%	x	x	-13
C=CCNC(=O)C1CCN(c2nc(C)cc(-c3ccccc3)n2)CC1	-9%	25µM*	0%	15%	i	3
CC(=O)c1ccc(NC(=O)c2cnn(-c3cccc(F)c3)c2-n2cccc2)cc1	x	0%	1%	x	x	-68*
COC(=O)C1=NN[C@H](C(=O)OC(C)(C)C)[C@H]1c1ccccc1	1%	16µM*	1%	-17%	i	-9
COc1ccccc1CO/N=C/c1cccn1-c1nccc(N(C)C)c1C#N	-2%[15.4 µM]	1%	1%	-1%	i	3
CN(Cc1ccccc1)C(=O)c1ccc2c(c1)N(Cc1ccccc1F)C(=O)c1ccccc1S2(=O)=O	x	-4%	1%	x	x	x
COc1ccccc1NC(=O)CSc1nc2c(oc3ccccc32)c(=O)n1Cc1ccco1	x	-7%	-1%	x	x	x
CCOC(=O)CCc1c(C)c2ccc(OCC)c(C)c2oc1=O	4%	32µM*	1%	-1%	i	-9
Cc1cc2c(cc1C)-c1c(ssc1=Nc1ccc(S(N)(=O)=O)cc1)C(C)(C)N2	u	1%	4%	-45%	i	-11
CCN(CC)CCNC(=O)c1c(C)oc2ncn(C)c(=O)c12	x	-3%	12%	x	x	x
CC(C)(CC(=O)NCc1ccc(Cl)cc1Cl)CC1=NS(=O)(=O)c2ccccc2N1	x	4%	5%	x	x	x
N#CCCN1CCN(S(=O)(=O)c2ccc3c(c2)CCC3)CC1	19%	2%	-1%	-41%	i	-8
SMILES	gsp antag	ClpP mod	RXFP1 agonist	gsp agonist	pAkt inh	RXFP1 antag
Cc1nc2ccc([N+](=O)[O-])cc2c(=O)n1Cc1cccc(F)c1	10%	x	23%	14µM*	i	-9
Oc1c(C(c2ccccc2)N2CCN(c3cccc(Cl)c3)CC2)sc2nc(-c3ccco3)nn12 (configuration not stated)	x	-1%	0%	x	x	-21
CC1=C(C(=O)Nc2cccc(C(F)(F)F)c2)C(c2ccccc2)n2ncnc2N1 (configuration not stated)	x	-2%	-2%	x	x	x
C=CCn1c(SCC(=O)Nc2ccc(-c3nc4ccc(C)cc4s3)cc2)nnc1-c1ccncc1	9%	3.5µM*	8%	25%	i	28
O=C1c2ccccc2-c2onc3c(N4CCN(CCO)CC4)cc(N4CCN(C(=O)c5ccco5)CC4)c1c23	18µM*	x	2%	-13%[15.4 µM]	i	-32
COc1ccc2c(c1)-c1nc(NC(=O)c3cc(Cl)ccc3OC)sc1CC2	x	-12%	5%	x	x	10
COCc1cc(C)nc2sc(C(=O)Nc3cccc(OC)c3)c(N)c12	-14%	-6%	16%	19%	i	0
COc1cc(CN(C)Cc2cc(=O)oc3cc(C)c(Cl)cc23)ccc1OC(F)F	-14%	x	1%	3%[15.4 µM]	i	-7
CC(C)(C)NC(=O)COC(=O)c1snc(C(=O)NC2CCCCC2)c1N	u	28µM*	3%	-18%	i	1
CCOc1ccccc1CNC(=O)Cn1ccc2cc(S(=O)(=O)N3CCC(C)CC3)ccc21	-13%	-5%	3%	u	i	-5
CCCN(CC(=O)Nc1ccc(F)c(F)c1F)C(=O)c1cc([N+](=O)[O-])ccc1N1CCOCC1	2%	22µM*	1%	-27%	i	-9
COCCCn1c(=NC(=O)c2ccncc2)c(C#N)cc2c(=O)n3cccc(C)c3nc21	-10%	0.71µM*	10%	u	i	-1
O=c1cc(CN2CCN(c3ccccc3F)CC2)c2cc(O)c(-c3ccccc3)cc2o1	6%	-1%	0%	2%[15.4 µM]	i	2
COc1ccccc1NC(=O)CN(c1cc(C)cc(C)c1)S(=O)(=O)c1c(C)[nH]c(=O)[nH]c1=O	x	-1%	2%	x	x	-5
O=C(N/N=C/c1cc(Br)c(Br)o1)c1cc2ccccc2o1	-18%	-15%	3%	u	i	-63*
CCCCN(C)C(=S)Nc1ccc2nc(N3CCN(CC)CC3)cc(C)c2c1	7%	6%	4%	-13%	i	14
Cc1cc(=O)oc2cc(OCC3CC(c4ccc(Br)cc4)=NO3)ccc12 (configuration not stated)	23%	28µM*	4%	-42%	i	-12
COc1cc(-n2c(C)nc3cc(C(=O)N4CCOCC4)ccc32)cc(OC)c1OC	1%[15.4 µM]	-1%	0%	8%	-114%*	0
Cc1c(C(=O)NCc2ccccc2)sc2nc[nH]c(=O)c12	x	-52%	11%	x	x	-12
